Results taken from article PMC5540273 (PLoS ONE, 2017).

How the values were obtained:
Details in all cases: concentration: 1 μM, replicates: in singlicate; n = 1
JNK3 = tested on: T1, JNK3
T1 construct: gene MAPK10

KIT-autoinhibited = tested on: KIT-autoinhibited
KIT = tested on: KIT
LATS1 = tested on: LATS1
LATS2 = tested on: LATS2
LCK = tested on: LCK
LIMK1 = tested on: LIMK1
LIMK2 = tested on: LIMK2
LKB1 = tested on: T2, LKB1
T2 construct: gene STK11

LOK = tested on: T3, LOK
T3 construct: gene STK10

LRRK2 = tested on: LRRK2
LTK = tested on: LTK
LYN = tested on: LYN
LZK = tested on: T4, LZK
T4 construct: gene MAP3K13

MAK = tested on: MAK
MAP3K15 = tested on: MAP3K15
MAP3K1 = tested on: MAP3K1
MAP3K2 = tested on: MAP3K2
MAP3K3 = tested on: MAP3K3
MAP3K4 = tested on: MAP3K4
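Note: KINOMEscan kinase panel screen.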

SMILES	%Inh (JNK3)	%Inh (KIT-autoinhibited)	%Inh (KIT)	%Inh (LATS1)	%Inh (LATS2)	%Inh (LCK)	%Inh (LIMK1)	%Inh (LIMK2)	%Inh (LKB1)	%Inh (LOK)	%Inh (LRRK2)	%Inh (LTK)	%Inh (LYN)	%Inh (LZK)	%Inh (MAK)	%Inh (MAP3K15)	%Inh (MAP3K1)	%Inh (MAP3K2)	%Inh (MAP3K3)	%Inh (MAP3K4)
COc1ccc(-c2coc3ccc(-c4nnc(C)o4)cc23)cc1	0%	0%	1%	0%	0%	0%	0%	0%	5%	0%	0%	0%	10%	0%	0%	0%	0%	0%	0%	8%
CNC(=O)c1ccc(C)c(-n2c(C)cc(OCc3ccc(F)cc3F)c(Br)c2=O)c1	100%	0%	0%	0%	0%	1%	0%	0%	0%	0%	0%	0%	1%	0%	0%	0%	0%	0%	0%	6%
Cn1cncc1C(=O)NC1CCN(c2ccnc(Nc3ccc(F)cc3)n2)C1 (stereo not drawn) [GSK1379717]	13%	0%	17%	25%	0%	4%	0%	2%	0%	0%	0%	6%	0%	0%	22%	0%	2%	11%	0%	13%
CCc1ccc(-c2ccc3c(c2)-c2n[nH]cc2S(=O)(=O)N3C)cc1	0%	0%	7%	0%	0%	4%	0%	0%	17%	3%	0%	3%	0%	0%	0%	0%	0%	0%	0%	19%
CS(=O)(=O)CCNCc1nc(-c2ccc3ncnc(Nc4ccc(OCc5ccccc5)c(Cl)c4)c3c2)cs1.Cl [GW582764]	0%	0%	1%	0%	0%	17%	0%	0%	0%	0%	12%	0%	0%	36%	26%	0%	6%	3%	0%	20%
O=C(Nc1n[nH]c2nc(-c3ccco3)c(Br)cc12)C1CCN(Cc2ccccc2)C1.O=C(O)[C@H](O)[C@@H](O)C(=O)O (stereo not drawn) [SB-742034]	13%	7%	22%	0%	0%	5%	0%	0%	37%	0%	0%	11%	2%	0%	25%	12%	18%	21%	24%	0%
CC(C)c1ccc(O)cc1Nc1ccnc2ccc(C(F)(F)F)cc12 [GW482059]	0%	0%	0%	0%	0%	22%	0%	0%	0%	0%	51%	0%	0%	0%	25%	13%	0%	0%	1%	13%
CSc1ccc(-c2nc3n(c2-c2ccncc2)CCC3)cc1 [SKF-105561]	59%	0%	0%	31%	13%	0%	0%	0%	0%	8%	0%	31%	8%	45%	0%	16%	0%	3%	0%	9%
Fc1ccc(-c2nc[nH]c2-c2ccncc2)cc1 [SB-217360]	98.6%	21%	0%	0%	0%	25%	0%	0%	0%	16%	0%	0%	0%	0%	5%	3%	0%	18%	0%	0%
Cc1cccc2c(-c3ccncn3)c(-c3ccc(F)cc3)nn12 [GW515532]	74%	0%	6%	0%	11%	17%	0%	0%	0%	0%	53%	0%	0%	0%	57%	0%	0%	0%	0%	0%
COC(=O)c1cccc(NC(=O)NC2CCN(c3ccnc(Nc4ccc(OC)cc4)n3)C2)c1 (stereo not drawn) [GSK1379746]	0%	0%	44%	0%	0%	11%	0%	3%	0%	0%	0%	15%	0%	34%	15%	0%	0%	0%	0%	12%
Cc1ccc(NC(=O)Nc2ccc(Cl)c(C(F)(F)F)c2)cc1-c1ccc(C(=O)Nc2ccncc2)cc1 [GSK1398470]	0%	45%	99.5%	0%	15%	57%	28%	14%	6%	65%	0%	4%	42%	0%	15%	0%	3%	0%	0%	14%
